Screens deposited in PubChem by several laboratories.
TWEAK-Fn14 inh = inhibitors of TWEAK-Fn14 signaling, primary screen, luciferase reporter cells, uHTS | TWEAK-stimulated Fn14 reporter cells, luciferase luminescence, 8 h | inhibition, % at 10 µM | 2% of 360,000 active | AID 1159606, 2016; in the data active = inhibition above about 50%
EWS-Fli inh = EWS/Fli-driven NR0B1 reporter inhibitors, primary screen, A673 cells, NR0B1 luciferase, luminescence, MLPCN library; viability-normalised; inhibition, % at 12.6 µM; 0.67% of 350,000 active; AID 651661, 2012;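 active = mean inhibition of at least 50% after viability correction, with every replicate also passing that limit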;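 also: firefly luciferase signal divided by Alamar Blue viability fluorescence both relative to DMSO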
KKLEB cytotox = cytotoxicity in KKLEB CF airway cells, primary screen, cytotoxicity control for CF NF-kB inhibitor project, cell-based, uHTS, fluorescence assay plates. KKLEB CF airway cells viability, ATPlite luminescence, overnight; hits give low values; cells stimulated with P. aeruginosa culture filtrate. activity change (cytotoxicity), % at 5 µM. 0.36% of 360,000 active. AID 602141, 2011;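 active = corrected activity change at or below -50% at 5 µM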
LGR2 antag = inhibitors of bursicon-induced LGR2 CRE-luciferase signal, primary screen, cell-based, HEK293, CRE-luciferase reporter, bursicon stimulation | bursicon-stimulated, 4 h | Drosophila bursicon receptor LGR2 (rickets) | 0.35% of 380,000 active | inhibition, % at 9.99 µM;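 active = drop in luminescence signal, shown as inhibition above about 50% in the replicate tests, limit read from the data, passing the limit was not always enough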;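 also: agonist challenge used bursicon conditioned medium at about half maximal strength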
CF NFkB inh = inhibitors of PAF-induced NF-kB signaling, primary screen, cell-based, GFP fluorescence, uHTS; KKLEB NF-kB-GFP reporter, GFP fluorescence overnight; inhibition, % at 5 µM; 0.86% of 360,000 active; AID 588850, 2011;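 active = at least 50% inhibition at 5 µM, scaled per plate between neutral and stimulator controls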;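 also: PAF is a Pseudomonas aeruginosa culture filtrate used as stimulus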
TROY signal inh = inhibitors of TROY-driven NF-kB signaling, primary screen, Q293 LMP1-TROYcd cells, NF-kB luciferase, uHTS; Q293 LMP1-TROYcd NF-kB luciferase reporter, 4 h; inhibition, % at 10 µM; 0.98% of 360,000 active; AID 1347056, 2019;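 active = compounds whose plate-normalised and pattern-corrected inhibition of the luciferase reporter signal at the single screening dose is 50% or more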
DNA binding = DNA binders by acridine orange displacement, dose response, counter-screen for EWS/Fli inhibitor project, biochemical, fluorescence polarization, cherry-pick; AC35, µM (series often up to 68 µM); salmon sperm DNA acridine orange fluorescence polarization; 2% of 640 active; shares compounds with EWS-Fli inh;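 active = fitted curve reaches a 35% signal fall AC35 below twice the sample's top valid tested dose, actives reach about 48 µM in these data; inactive = the rest, including activity in the rising direction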;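 also: lower polarization ratio signals compound binding to DNA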
A number is an active result; n = inactive; x = not tested or not shown; ! = repeats disagree. Compounds with a hit are over-represented: about 2.6% of the library has one in this group of screens.

SMILES	TWEAK-Fn14 inh	EWS-Fli inh	KKLEB cytotox	LGR2 antag	CF NFkB inh	TROY signal inh	DNA binding
Cc1ccc(S(=O)(=O)N(C)C[C@H]2Oc3c(NS(C)(=O)=O)cccc3C(=O)N([C@H](C)CO)C[C@H]2C)cc1	x	n	x	n	x	x	x
CCc1nc(N)nc(N)c1-c1ccc(Cl)c(N=[N+]=[N-])c1	n	67!	n	n	n	n	n
CCc1ccc(-c2cn3c(n2)SCC3)cc1	n	n	n	n	n	n	x
COc1cccc(C2=Nn3c(nnc3-c3ccccc3O)SC2)c1	n	x	n	x	n	n	x
Nc1ccc(N=Nc2ccccc2)c2ccccc12	n	n	n	n	n	n	x
C[C@H]1CN([C@@H](C)CO)C(=O)c2cc(C#Cc3ccccc3)cnc2O[C@H]1CN(C)C(=O)c1ccccc1F	x	n	x	n	x	x	x
Cc1ccc(NC(=O)CCN2CCCCC2)cc1	100	66	n	n	n	69	n
O=C(C[C@@H]1C[C@@H]2c3cc(NS(=O)(=O)c4ccc(F)cc4)ccc3O[C@@H]2[C@@H](CO)O1)NCc1ccc(Cl)cc1	x	n	x	n	x	x	x
OCC1OC(n2cnc3c(NCc4ccco4)ncnc32)C(O)C1O (stereo unspecified)	n	76	n	n	n	n	n
Cc1c(N=Cc2cc(Br)cc(Br)c2O)cccc1C(=O)O	n	74	n	n	n	n	n
COc1ccccc1CNC(=O)C[C@@H]1CC[C@H]2[C@@H](COC[C@H](O)CN2C(=O)Nc2ccc(C(F)(F)F)cc2)O1	x	70	x	n	x	x	n
CCCCCCN(C(=O)CCCCCN1C(=O)NC(c2ccc(Cl)cc2)C(C(=O)OCc2ccccc2)=C1C)C(C(=O)NCCCC)c1ccc(OCC(=O)OC)c(C(=O)OC)c1 (stereo unspecified)	x	66	x	n	x	x	n
COc1cc2c(OC(C)=O)c3c(c(-c4ccc5c(c4)OCO5)c2cc1OC)C(=O)OC3	n	65	n	x	n	n	n
O=C1Nc2cc(C(=O)NCCN3CCCCCC3)ccc2S/C1=C\c1ccccc1	n	60	n	n	n	n	n
Cc1c(CC(=O)NCCCC(=O)O)c(=O)oc2cc3c(cc12)CCC(C)(C)O3	81	66	n	n	n	n	n
COc1ccc2c3c(n(C)c2c1)[C@@H](CO)N(C(=O)C1CCC1)CC31CN(C(=O)Nc2cccc(F)c2)C1	x	n	x	n	x	x	x
O=C(CN1C(=O)C(=O)c2ccccc21)c1ccc(Cl)cc1	n	60	n	n	n	n	n
CCN(CC)C(=O)CN1C(=O)C(=O)c2ccccc21	n	54	n	n	n	n	n
C[C@H]1CCCCO[C@H](CN(C)Cc2ccc(C(F)(F)F)cc2)[C@@H](C)CN([C@@H](C)CO)C(=O)c2cc(NC(=O)Nc3ccccc3)ccc2O1	x	65	x	n	x	x	n
O=C(COc1ccccc1)NNc1c2ccccc2nc2ccccc12	n	x	n	x	n	n	x
C[C@@H]1CCCCO[C@H](CN(C)S(=O)(=O)c2cccs2)[C@@H](C)CN([C@H](C)CO)C(=O)c2cc(N(C)C)ccc2O1	x	n	x	n	x	x	x
COc1cc(OC)cc(-c2cc3nc(C)c(CCC(=O)O)c(C)n3n2)c1	90	77	n	n	n	58	44µM
Cc1ccc(C2c3[nH]c4ccccc4c3C[C@H]3C(=O)N(c4ccccc4C(=O)N4CCC[C@H]4C(=O)O)C(=O)N23)cc1 (stereo partly specified)	n	n	n	x	n	n	x
